Laboratory results as given in the supplement of paper PMC3334620.
Over roughly 33,000 sequences, “E-score (-0.5 to 0.5)” has its median near -0.012; the highest 2% begin near 0.29. This excerpt belongs to a sample that is enriched for the highest values.

Biological target: T1, Ybr033w (UniProt P38073)
T1 sequence: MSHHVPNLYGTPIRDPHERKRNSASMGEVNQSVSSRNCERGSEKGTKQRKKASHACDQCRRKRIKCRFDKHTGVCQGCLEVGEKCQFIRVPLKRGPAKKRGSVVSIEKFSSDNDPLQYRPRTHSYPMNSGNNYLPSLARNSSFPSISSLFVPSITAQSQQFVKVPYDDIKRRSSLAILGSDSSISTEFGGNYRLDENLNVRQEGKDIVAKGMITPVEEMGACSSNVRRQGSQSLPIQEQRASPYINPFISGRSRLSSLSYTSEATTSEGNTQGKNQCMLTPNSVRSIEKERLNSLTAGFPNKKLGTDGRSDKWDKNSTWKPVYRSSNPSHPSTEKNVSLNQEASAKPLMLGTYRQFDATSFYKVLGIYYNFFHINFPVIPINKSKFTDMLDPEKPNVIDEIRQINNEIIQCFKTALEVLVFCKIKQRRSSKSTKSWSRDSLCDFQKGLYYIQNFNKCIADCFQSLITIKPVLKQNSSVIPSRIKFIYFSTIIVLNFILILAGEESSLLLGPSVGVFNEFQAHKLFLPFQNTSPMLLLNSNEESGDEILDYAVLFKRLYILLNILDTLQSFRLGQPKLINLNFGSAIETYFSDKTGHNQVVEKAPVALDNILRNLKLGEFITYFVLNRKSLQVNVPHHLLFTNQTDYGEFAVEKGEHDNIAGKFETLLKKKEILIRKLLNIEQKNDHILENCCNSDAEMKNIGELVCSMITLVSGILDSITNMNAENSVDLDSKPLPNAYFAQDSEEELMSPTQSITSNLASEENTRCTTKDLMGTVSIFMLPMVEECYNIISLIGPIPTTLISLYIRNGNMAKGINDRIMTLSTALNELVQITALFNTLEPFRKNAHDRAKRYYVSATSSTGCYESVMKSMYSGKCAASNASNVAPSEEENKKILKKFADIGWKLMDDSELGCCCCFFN
Assay: PBM E-score (8-mer binding enrichment) (E-score (-0.5 to 0.5)); higher = stronger / more preferred TF binding
Conditions: protein concentration: 200 nM; construct: GST-full length
Procedure, shortened: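 Universal all-10-mer Agilent arrays, double-stranded by primer extension on fresh or once-stripped slides, were probed with about 100-200 nM GST-tagged yeast transcription factors made by PURExpress. Fluorescent anti-GST detected bound protein, and masliner normalised the scans. E-scores from the Universal PBM Analysis Suite were given to each ungapped eight-base word pooled with its reverse complement.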

Q: With AGTTCTTA as the sequence, how does the “PBM E-score” value read?
A: 0.171

Q: For AATTAATA, which “PBM E-score” value is on record?
A: 0.429

Q: AACATCAA was tested. Which “PBM E-score” value did it give?
A: 0.319

Q: AACATAAC was tested. Which “PBM E-score” value did it give?
A: 0.281

Q: How did the “PBM E-score” value turn out when AATAGTCC was run?
A: -0.0436

Q: How did the “PBM E-score” value turn out when GGATAAGA was run?
A: -0.0485

Q: For ACTGGAAC, which “PBM E-score” value is on record?
A: 0.072

Q: ATCTAAGC was tested. Which “PBM E-score” value did it give?
A: 0.0351

Q: How did the “PBM E-score” value turn out when ATATATAA was run?
A: 0.332

Q: For AGAGTAAG, which “PBM E-score” value is on record?
A: 0.126

Q: For CGGGATTC, which “PBM E-score” value is on record?
A: -0.0497

Q: With AGTTCTAC as the sequence, how does the “PBM E-score” value read?
A: 0.0539

Q: With GCAAATAA as the sequence, how does the “PBM E-score” value read?
A: 0.322

Q: Which “PBM E-score” value does the source give for GCTTATAA here?
A: 0.147

Q: For AAATGATC, which “PBM E-score” value is on record?
A: 0.328

Q: AACCTTGT was tested. Which “PBM E-score” value did it give?
A: -0.194

Q: For CCCAGTTA, which “PBM E-score” value is on record?
A: -0.0098

Q: Which “PBM E-score” value does the source give for CCGAATAA here?
A: 0.293

Q: Which “PBM E-score” value does the source give for ATTATCGC here?
A: 0.319

Q: Which “PBM E-score” value does the source give for CGTGTGAG here?
A: -0.225

Q: With AACTAAAG as the sequence, how does the “PBM E-score” value read?
A: 0.231

Q: Which “PBM E-score” value does the source give for CTATGCGA here?
A: -0.0724

Q: ATTCAACG was tested. Which “PBM E-score” value did it give?
A: 0.114

Q: For GATCTTGC, which “PBM E-score” value is on record?
A: 0.0857

Q: TTAAATAA was tested. Which “PBM E-score” value did it give?
A: 0.264

Q: GATATTAC was tested. Which “PBM E-score” value did it give?
A: 0.31

Q: Which “PBM E-score” value does the source give for AAATATCT here?
A: 0.295

Q: For TAACAATA, which “PBM E-score” value is on record?
A: 0.273

Q: How did the “PBM E-score” value turn out when CCTGAATA was run?
A: 0.186

Q: How did the “PBM E-score” value turn out when GCACTTCA was run?
A: 0.0397

Q: For AGCTGAAT, which “PBM E-score” value is on record?
A: 0.135

Q: Which “PBM E-score” value does the source give for AGTGAATC here?
A: 0.0239

Q: Which “PBM E-score” value does the source give for ATCGAAAT here?
A: 0.119

Q: AGTTGGAG was tested. Which “PBM E-score” value did it give?
A: -0.0321

Q: For CTCTGGCC, which “PBM E-score” value is on record?
A: -0.15

Q: For AGTTTTTC, which “PBM E-score” value is on record?
A: 0.295

Q: GACCAGGC was tested. Which “PBM E-score” value did it give?
A: -0.164

Q: AGATAAAC was tested. Which “PBM E-score” value did it give?
A: 0.216

Q: Which “PBM E-score” value does the source give for ATCTTTGG here?
A: 0.0693

Q: ATATAAAG was tested. Which “PBM E-score” value did it give?
A: 0.211

Q: With TAGATAAA as the sequence, how does the “PBM E-score” value read?
A: 0.341

Q: With CCTCCAGG as the sequence, how does the “PBM E-score” value read?
A: -0.322

Q: With CCGAATAC as the sequence, how does the “PBM E-score” value read?
A: 0.105

Q: Which “PBM E-score” value does the source give for CTGGATAC here?
A: -0.107

Q: For ACCTACCG, which “PBM E-score” value is on record?
A: -0.0859

Q: Which “PBM E-score” value does the source give for AATATTTA here?
A: 0.318

Q: For CACTTGGG, which “PBM E-score” value is on record?
A: -0.0516

Q: ATTTCTCA was tested. Which “PBM E-score” value did it give?
A: 0.192

Q: How did the “PBM E-score” value turn out when TATTAACA was run?
A: 0.291

Q: ATTATTCG was tested. Which “PBM E-score” value did it give?
A: 0.328

Q: AATGTGAC was tested. Which “PBM E-score” value did it give?
A: 0.0448

Q: Which “PBM E-score” value does the source give for ACGGAATC here?
A: 0.113

Q: ATCATTAG was tested. Which “PBM E-score” value did it give?
A: 0.16

Q: Which “PBM E-score” value does the source give for ACAATCTC here?
A: 0.0789

Q: Which “PBM E-score” value does the source give for GGAATTAC here?
A: 0.291

Q: GGATCAAC was tested. Which “PBM E-score” value did it give?
A: 0.369

Q: For AAACTTAA, which “PBM E-score” value is on record?
A: 0.259

Q: GTACCCAC was tested. Which “PBM E-score” value did it give?
A: -0.116

Q: AATATCAA was tested. Which “PBM E-score” value did it give?
A: 0.233

Q: Which “PBM E-score” value does the source give for ATATTATA here?
A: 0.227

Q: With ACAAGTAT as the sequence, how does the “PBM E-score” value read?
A: 0.249

Q: How did the “PBM E-score” value turn out when ATAATCTA was run?
A: 0.294

Q: With ACGAACAT as the sequence, how does the “PBM E-score” value read?
A: 0.151

Q: ATAGGTTC was tested. Which “PBM E-score” value did it give?
A: 0.143

Q: Which “PBM E-score” value does the source give for CGAAAATC here?
A: 0.222

Q: GTGCGACA was tested. Which “PBM E-score” value did it give?
A: -0.235

Q: For GATTATTA, which “PBM E-score” value is on record?
A: 0.298

Q: With ACAATCCG as the sequence, how does the “PBM E-score” value read?
A: 0.0606

Q: Which “PBM E-score” value does the source give for ATATGCAT here?
A: 0.02

Q: AAGATTAG was tested. Which “PBM E-score” value did it give?
A: 0.219

Q: CTCTTCGA was tested. Which “PBM E-score” value did it give?
A: 0.0693

Q: ATAAATCC was tested. Which “PBM E-score” value did it give?
A: 0.324

Q: How did the “PBM E-score” value turn out when ATTACAGG was run?
A: 0.326

Q: For AAGATTTC, which “PBM E-score” value is on record?
A: 0.169

Q: For GAGACCAA, which “PBM E-score” value is on record?
A: 0.0622

Q: TGGATAAA was tested. Which “PBM E-score” value did it give?
A: 0.391

Q: How did the “PBM E-score” value turn out when AAACAATC was run?
A: 0.234

Q: TACATTAA was tested. Which “PBM E-score” value did it give?
A: 0.345

Q: For GTTGGCGA, which “PBM E-score” value is on record?
A: -0.0105

Q: How did the “PBM E-score” value turn out when CGGTGCGC was run?
A: -0.156

Q: AAAATTCG was tested. Which “PBM E-score” value did it give?
A: 0.279

Q: With AAAGTTAA as the sequence, how does the “PBM E-score” value read?
A: 0.323

Q: How did the “PBM E-score” value turn out when CGTGGGCC was run?
A: -0.155

Q: How did the “PBM E-score” value turn out when AGCGTTGC was run?
A: -0.0711

Q: For GAATATAC, which “PBM E-score” value is on record?
A: 0.141

Q: ATTTTGTC was tested. Which “PBM E-score” value did it give?
A: 0.187

Q: Which “PBM E-score” value does the source give for CATATAAA here?
A: 0.174

Q: For CTGGATTC, which “PBM E-score” value is on record?
A: 0.00016

Q: How did the “PBM E-score” value turn out when GCCGCTAC was run?
A: -0.121

Q: Which “PBM E-score” value does the source give for CTCCACAA here?
A: 0.0525

Q: Which “PBM E-score” value does the source give for AGAATGGA here?
A: 0.0873

Q: How did the “PBM E-score” value turn out when AAAATAAC was run?
A: 0.189

Q: Which “PBM E-score” value does the source give for ATACTTTC here?
A: 0.177

Q: With AATAGTTC as the sequence, how does the “PBM E-score” value read?
A: 0.294

Q: GATTCCGA was tested. Which “PBM E-score” value did it give?
A: 0.129

Q: For ATTTAGGC, which “PBM E-score” value is on record?
A: 0.117

Q: ATTCTGAA was tested. Which “PBM E-score” value did it give?
A: 0.187

Q: AGTAGCAC was tested. Which “PBM E-score” value did it give?
A: -0.0755

Q: How did the “PBM E-score” value turn out when GTGCCCGA was run?
A: -0.142

Q: Which “PBM E-score” value does the source give for AAAAATAC here?
A: 0.304

Q: AAATATAT was tested. Which “PBM E-score” value did it give?
A: 0.339

Q: With AATTTAAG as the sequence, how does the “PBM E-score” value read?
A: 0.211

Q: With ATGTTCAG as the sequence, how does the “PBM E-score” value read?
A: -0.137

Q: With AGTGGAAA as the sequence, how does the “PBM E-score” value read?
A: 0.146

Q: ATTATGTA was tested. Which “PBM E-score” value did it give?
A: 0.312

Q: ATAATACC was tested. Which “PBM E-score” value did it give?
A: 0.187

Q: How did the “PBM E-score” value turn out when ACGGATTA was run?
A: 0.233

Q: AGTAAGAA was tested. Which “PBM E-score” value did it give?
A: 0.208

Q: With AGGAATTA as the sequence, how does the “PBM E-score” value read?
A: 0.223

Q: Which “PBM E-score” value does the source give for TAATTCTA here?
A: 0.288

Q: With TGGATTAA as the sequence, how does the “PBM E-score” value read?
A: 0.38

Q: AAATTGTA was tested. Which “PBM E-score” value did it give?
A: 0.22

Q: With CATTTCCG as the sequence, how does the “PBM E-score” value read?
A: 0.12

Q: ACTATCAT was tested. Which “PBM E-score” value did it give?
A: 0.242
